The target in assay [1] is T1, Aspartate--tRNA(Asp/Asn) ligase (Mycobacterium tuberculosis (strain ATCC 25618 / H37Rv)) (UniProt P9WFW3). Also: in the data most compounds retested in dose-response had high values.
T1 sequence (whole entry): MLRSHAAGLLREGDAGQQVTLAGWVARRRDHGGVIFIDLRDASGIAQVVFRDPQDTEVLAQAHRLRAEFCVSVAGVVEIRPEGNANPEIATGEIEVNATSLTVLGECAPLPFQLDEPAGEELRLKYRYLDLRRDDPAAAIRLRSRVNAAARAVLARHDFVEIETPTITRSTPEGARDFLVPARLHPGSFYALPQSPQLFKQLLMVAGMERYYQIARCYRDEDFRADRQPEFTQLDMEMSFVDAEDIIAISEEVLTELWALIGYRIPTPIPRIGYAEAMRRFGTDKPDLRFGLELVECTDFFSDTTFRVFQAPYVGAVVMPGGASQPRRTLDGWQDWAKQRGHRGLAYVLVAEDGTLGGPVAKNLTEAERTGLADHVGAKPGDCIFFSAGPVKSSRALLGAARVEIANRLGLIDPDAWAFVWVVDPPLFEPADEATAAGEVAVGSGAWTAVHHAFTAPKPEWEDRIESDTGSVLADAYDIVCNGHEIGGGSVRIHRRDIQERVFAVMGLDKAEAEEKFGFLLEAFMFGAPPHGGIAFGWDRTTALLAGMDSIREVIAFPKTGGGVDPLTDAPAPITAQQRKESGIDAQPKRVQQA
In words: Assay for Asp RNA synthetase-1 from Mycobacterium tuberculosis. The assay is classed as functional. More on the design: scale not given: direction of the effect not stated beside the values. The following applies: 30 µM.

Assay [2] deals with Shiga toxin 2 (Escherichia coli O157:H7) (UniProt P09385+P09386). In words: E. coli 0.157:H7 Shiga Toxin SOP - stx2 screening assay. The assay is classed as functional. Further details: scale not given: direction of the effect not stated beside the values. The following applies: 30 µM.

Turning to `O=C(NCc1ccoc1)NC1CCCN(c2ncccn2)C1` (stereo not drawn), the figures for the Percent Effect in assay [1] and in assay [2] were -2.64% and 15.2%, respectively.
For `Cc1ccc(C(=O)NS(=O)(=O)c2ccccc2C)c(=O)[nH]1` the same measures were -0.991% and 10.2%.
In the same order, the values of `Cc1nc(CN2CCCC(N(C)CCc3cccs3)C2)no1` (stereo not drawn) are -3.43% and 25.8%.
For `CC(C)OCCCNC(=O)CS(=O)(=O)Cc1ccc(Cl)c(Cl)c1` the same measures were 5.22% and 30.4%.
Turning to `COc1ccccc1OC1(C(=O)O)CCN(c2nccnc2C)CC1`, the Percent Effect in assay [1] is 1.09%; in assay [2], -3.46%.
Consider `Cc1ccc(C(=O)N2C[C@@H]3COC[C@]3(COc3cccnc3)C2)cn1`, for which the Percent Effect in assay [1] was 2.55%; in assay [2], -13.2%.
For `Cc1nn(C)c(C)c1C1CCCN1CC(=O)NC(C1CC1)C1CC1` (stereo not drawn) the same measures were -3.8% and -0.393%.
For `Cc1nc(CN2CCCC(NCCOc3ccccc3)C2)no1` (stereo not drawn) the same measures were -8.02% and -0.215%.
In the same order, the values of `CCOc1ccc(N(CC(=O)c2ccccc2)C2=NCCCCC2)cc1` are 1.35% and -5.46%.
Regarding `CC[C@@H]1N(Cc2ccsc2)CCC[C@]12CCC(=O)N2CCOC`, the Percent Effect in assay [1] is -5.67%; in assay [2], 7.49%.
In the same order, the values of `CSc1ccc(S(=O)(=O)N2CCCCC2CCNC(C)=O)cc1` (stereo not drawn) are 7.57% and -4.85%.
For the compound `O=C(c1cnccn1)N1C[C@@H]2CC[C@H](C1)N(C(=O)Cc1ccsc1)C2`, the Percent Effect was -3.45% in assay [1] and -38.6% in assay [2].
Turning to `CCS(=O)(=O)N1CCC(c2nc3ccc(-c4ccccc4)cn3n2)CC1`, the figures for the Percent Effect in assay [1] and in assay [2] were 0.251% and -35.2%, respectively.
For `Cc1nc[nH]c1CN1C[C@@H]2CC[C@H](C1)N(C(=O)CCNS(C)(=O)=O)C2` the same measures were -4.9% and -0.862%.
In the same order, the values of `O=C(c1csc(-c2cccs2)n1)N1CCCC1Cn1cccn1` (stereo not drawn) are 3.15% and 37.2%.
For `Cc1nc(CN2CCN(C(=O)COCc3ccccc3)CC2)no1` the same measures were -0.353% and -1.66%.
`CCCOCCCNc1nccc(-c2cn(C)nc2C)n1`: the figures for the Percent Effect in assay [1] and in assay [2] were -3.96% and 18.1%, respectively.
For `O=c1[nH]c(CN(Cc2ccco2)C2CCCC2)nc2ccccc12` the same measures were -3.64% and -24.3%.
In the same order, the values of `NCCn1nc(C2CCN(C(=O)CC3CCCCC3)C2)c2nccnc21` (stereo not drawn) are 1.37% and -31.7%.

The values above are taken from ChEMBL document CHEMBL3988442, “University of Dundee, Small-Polar-MMV Screening Library” (2021).
